# Compounds with a hit are over-represented: about 4.6% of the library has one in this group of screens.
# TRHR PAM: allosteric enhancers of human TRH receptor. AID 493056. TRHR cells, fluo-8 calcium fluorescence, EC20 TRH enhancement. enhancement, % at 2 µM. P34981. 360,000 compounds, 0.66% hits; in the data active = enhancement above about 30%; also: 0% is about no effect
# Target sequence (P34981 whole entry, looked up): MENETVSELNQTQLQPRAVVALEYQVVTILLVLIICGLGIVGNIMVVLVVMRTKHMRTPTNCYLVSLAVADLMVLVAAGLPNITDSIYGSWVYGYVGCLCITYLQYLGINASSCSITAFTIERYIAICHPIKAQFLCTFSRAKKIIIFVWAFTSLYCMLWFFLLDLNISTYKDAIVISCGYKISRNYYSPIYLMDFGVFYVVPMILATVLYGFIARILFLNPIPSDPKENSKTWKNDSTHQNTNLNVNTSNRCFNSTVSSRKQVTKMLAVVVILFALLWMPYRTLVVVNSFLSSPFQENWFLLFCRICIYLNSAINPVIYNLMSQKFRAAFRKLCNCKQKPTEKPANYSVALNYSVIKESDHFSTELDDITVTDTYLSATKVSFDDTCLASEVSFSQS
#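 Enhancer read-out: after compound pinning and an initial kinetic agonist-mode read, an EC20 of TRH (10 nM final) was injected and fluo-8 calcium signal (Ex 480/Em 530) followed at 1 s/cycle for 100 cycles in TRHR-expressing cells.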
# D1 potentiator: enhances dopamine response at the human D1 receptor; P21728; HEK293 TREx D1 cells, calcium flux, dopamine EC20 potentiation; potentiation, % at 10 µM; 360,000 compounds, 0.036% hits; AID 504651; in the data active = potentiation above about 30%; also: 0% is about no effect
# TRHR agonist: activates the human TRH receptor; P34981; TRHR cells, calcium flux fluo-8, FDSS agonist mode; activation, % at 2 µM; 360,000 compounds, 0.18% hits; AID 493084; also: 0% is about no effect
#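 TRHR-expressing cells, plated overnight in medium with 10% serum, were loaded with fluo-8 calcium dye at room temperature. After a 10 s baseline, library compound was pin-added and calcium release was recorded kinetically (ex 480/em 530) as agonist response.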
# D1 antagonist: blocks dopamine activation of the human D1 receptor; activity change, negative = inhibition, % at 10 µM; 360,000 compounds, 3.2% hits; HEK293 TREx D1 cells, calcium flux, dopamine EC80; active compounds read low; P21728; in the data active = activity change below about -30%; also: % is scaled to controls: 0 for no effect and ±100 for the full control effect
#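 Cells carrying a force-coupled, tetracycline-inducible human D1 receptor report calcium flux. Each well gets a 10 s baseline, compound with 180 s monitoring, then an EC80 dopamine stimulus with a second 180 s kinetic read.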
# D1 agonist: agonists of human D1 dopamine receptor; HEK293 T-REx D1 cells, calcium flux, agonist mode; 360,000 compounds, 1% hits; activation, % at 2 µM; also: 0% is about no effect
#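 Inducible HEK293 T-REx D1 cells, force-coupled to calcium signalling, were plated at 4000 cells/well with tetracycline and held overnight at 30 C. After no-wash calcium dye loading, compound-evoked calcium rise over 180 s flagged agonists.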
# * marks the source's active call; other numbers are inactive results; . = not tested or not shown; ! = not confirmed by another sample. Rule as the data show it, unless noted: active = activation above about 30%; inactive = the rest.
SMILES,TRHR PAM,D1 potentiator,TRHR agonist,D1 antagonist,D1 agonist
COc1ccccc1CCn1cc(C#N)c(=O)[nH]c1=O,8,-1,0,4,2
COc1cc(C(CCN2CCN(c3ccccc3)CC2)c2c(OC)cc(OC)c3c(C)cc(=O)oc23)cc(OC)c1OC (configuration not stated),0,-13,0,-81*,0
COc1ccc(S(N)(=O)=O)cc1C(=O)NCCCN1CCN(c2cccc(Cl)c2)CC1,0,-7,0,-51*,2
Cc1cc2c(s1)c1cnn(Cc3cccc(F)c3)c(=O)c1n2C,-4,1,-1,5,0
COC(=O)C1=C(C)N(C)C(C)=C(C(=O)OC)C1c1ccc(C(=O)OC)cc1,6,-1,1,-3,0
Cc1ccc(NC(=O)C2CCCN(S(=O)(=O)c3cccc4cccnc34)C2)c(Br)c1 (configuration not stated),2,-5,-1,2,-1
Cc1ccc(C)c(Cn2c(=O)n(C(C)C)c(=O)c3oc4ccccc4c32)c1,12,-2,1,-80*,0
CCc1noc(C)c1C(=O)N1CCN(S(=O)(=O)c2cc(C)ccc2C)CC1,-6,11,0,-31*,-1
O=C(CSc1ccccc1)NNC(=O)c1ccncc1,32*,1,0,4,5
CCc1ccc(S(=O)(=O)c2nnn3c2nc(Nc2cccc(C)c2C)c2sccc23)cc1,-2,0,0,-3,1
COc1ccc(C2N(c3ccc(Cl)cc3)C(=O)C3CCCN32)cc1 (configuration not stated),5,0,-1,-38*,3
CCN(CC)C(=O)CSc1nc(N)c(C(=O)Nc2ccc(OC)cc2)s1,6,-1,0,-32*,3
O=C(Nc1n[nH]c(C(F)(F)F)n1)C1CC1,-4,-4,-1,-34*,3
O=C(c1ccc2c(Cl)c3c(nc2c1)CCCC3)N1CCN(c2cccc(Cl)c2)CC1,33*,6,0,-9,7
CCN1CCN(C(c2ccc(Cl)cc2)c2c(O)cc(C)n(CCOC)c2=O)CC1 (configuration not stated),8,2,0,-39*,-2
CCn1c(=N)c(C(=O)NC2CCCC2)cc2c(=O)n3cc(C)ccc3nc21,3,0,0,6,2
COc1ccc(N2CCN(c3ncccc3C#N)CC2)cc1,4,0,0,6,1
CCCSc1oc(-c2ccco2)nc1S(=O)(=O)c1ccc(Br)cc1,9,2,0,-36*,17
Cc1cnc(C(=O)OCC(=O)Nc2cccc(S(=O)(=O)N3CCCCC3)c2)cn1,2,3,2,-1,3
O=C(c1ccco1)n1nc(-c2ccc(Cl)cc2)nc1NCc1ccc(F)cc1,-4,-2,0,-14,1
COc1ccccc1CNC(=O)CN1C(=O)NC2(CCCc3ccccc32)C1=O (configuration not stated),-6,-11,0,-38*,2
CCC12CN3CC(C)(CN(C1)C3c1ccccc1C)C2=O (configuration not stated),-3,-1,0,11,3
Cc1ccc(S(=O)(=O)Nc2cc3c4c(c2)CCN4C(=O)CC3)cc1,-2,3,-1,35,-1
Cc1cccc(OCC(O)Cn2c(=N)n(Cc3ccccc3)c3ccccc32)c1 (configuration not stated),0,-4,2,-3,68*
COc1ccc(OC)c(-c2oc3ccccc3c(=O)c2O)c1,5,-1,0,-22,-1
SMILES,TRHR PAM,D1 potentiator,TRHR agonist,D1 antagonist,D1 agonist
CC(=O)Nc1cccc(NC(=O)CCn2c(=O)sc3ccccc32)c1,5,-4,0,-90*,3
COc1cccc(N2CCN(C(=O)c3cnn(-c4ccc(C)cc4C)c3C3CCN(C(=O)OC(C)(C)C)CC3)CC2)c1,-13,-1,-1,-7,1
O=C(CCC(=O)N1CCOc2ccccc21)NCCCN1CCN(Cc2ccccc2)CC1,6,-15,0,-38*,4
Cc1ccc(OCC(=O)NCCNC(=O)c2cnccn2)cc1C,2,-3,-1,-7,39*
O=C(Cn1cncn1)N/N=C/c1ccccc1Cl,32*,-8,1,-11,0
CCc1cccc(NC(=O)Cn2c(=O)n3nc(-c4cccc(F)c4)nc3c3ccccc32)c1,0,-4,0,.,-3
COc1ccc(CCNC(=O)c2cc(-c3ccc(C)cc3)nc3n[nH]c(-c4ccc(F)cc4)c23)cc1OC,8,-1,1,12,6
Oc1ccccc1C1=Nc2ncnn2C(c2ccc(F)cc2)C1 (configuration not stated),-1,-5,0,-42*,0
CCOC(=O)c1ccc(NC(=O)CSc2nc(-c3ccc(F)cc3)cc(C(F)(F)F)c2C#N)cc1,-10,-2,5,1,9
Cc1ccc(-c2nnc(SCC(=O)N(CC(C)C)c3c(N)n(Cc4ccccc4)c(=O)[nH]c3=O)n2N)cc1,-3,0,0,4,2
c1ccc(COc2ccc(OCCN3CCCCC3)cc2)cc1,3,-4,5,-31*,43*
CCN(Cc1ccccc1)S(=O)(=O)c1ccc(C(=O)N(CCCN(C)C)c2nc3cc4c(cc3s2)OCO4)cc1,1,-9,0,-66*,9
O=C(CNc1cc(S(=O)(=O)N2CCCC2)ccc1OCC(F)(F)F)Nc1cc(Cl)cc(Cl)c1,4,-1,1,3,4
Cc1ccc(C)c(Nc2nn3c(=O)c4ccc(C(=O)NCc5cccs5)cc4nc3s2)c1,8,0,0,13,2
O=C(CN1CCCN(S(=O)(=O)c2ccc(Br)cc2)CC1)Nc1ccc2c(c1)OCO2,-6,-15,0,-49*,0
O=C(COC(=O)CNS(=O)(=O)c1ccc(Br)cc1Cl)NCCc1ccccc1,7,-7,0,-34*,3
N#C/C(=C\c1ccc(O)cc1)C(=O)NCc1cccc(Cl)c1,13,-10,-1,-21,53*
Cc1ccc(CNS(=O)(=O)c2ccc3c(c2)NC(=O)CS3)cc1,8,-3,-1,-34*,6
OC(CNC1CCCC1)COc1ccc(-c2ccccc2)cc1 (configuration not stated),18,-8,2,-28,21
O=C(Nc1ccccc1C(=O)Nc1nnc(C(F)(F)F)s1)c1ccccc1Cl,-9,-3,2,-30*,26
C=CCn1c(C)cc(C(=O)CSc2nnc3c(Cl)cc(Cl)cn23)c1C,-1,-7,-1,-25,0
CC(=O)N1CCc2c(sc3c2c(=O)n(-c2ccccc2C)c(=O)n3CC(=O)Nc2ccccc2)C1,48*,-2,0,3,0

# Bioassay records deposited in PubChem by National Center for Advancing Translational Sciences (NCATS).
